# Assay outcomes deposited in PubChem BioAssay by National Center for Advancing Translational Sciences (NCATS).
# Shiga toxin inh: A qHTS for Small Molecule Inhibitors of Shiga Toxin. Vero cells, Shiga toxin protein synthesis inhibition reporter. inhibition, % at 38.7 µM. 9.2% of 290,000 active. AID 2315, 2010; in the data active = inhibition mostly above about 28%, no sharp cut-off; inactive = mostly below about 43%; also: 0% is about no effect
# CHX counter: Cycloheximide Counterscreen for Small Molecule Inhibitors of Shiga Toxin; 12% of 300,000 active; cell reporter, cycloheximide protein synthesis inhibition counterscreen; max response, %; in the data active = max response mostly above about 13%, no sharp cut-off; inactive = mostly below about 14%; also: read at 38.3 µM for the half of the compounds with a filed dose; 0% is about no effect
# Vaccinia mCherry: qHTS for Stage-Specific Inhibitors of Vaccinia Orthopoxvirus: mCherry Reporter Primary qHTS; Vaccinia virus mCherry reporter infection, fluorescence; Potency, µM (doses to about 36.5 µM), inactives show at the top dose activity change, negative = inhibition, hits mostly inhibitors; 0.63% of 310,000 active; AID 720579, 2013; calls by dose curve; tested in A549 cells; also: potency is read from the fitted curve at half-maximal effect; % is scaled to controls: 0 for no effect and ±100 for the full control effect; nearly all actives have a fitted effect of over 35% in size
# VACV Venus inh: qHTS for Stage-Specific Inhibitors of Vaccinia Orthopoxvirus: Venus Reporter Primary qHTS. Vaccinia virus Venus reporter expression, fluorescence. Potency, µM (doses to about 36.5 µM), for the others: at the highest dose activity change, negative = inhibition, most hits filed as inhibitors. 0.46% of 330,000 active. AID 720580, 2013; calls by dose curve; tested in A549 cells; also: potency is read from the fitted curve at half-maximal effect; % is scaled to controls: 0 for no effect and ±100 for the full control effect; nearly all actives have a fitted effect of over 30% in size
# LASV entry inh: qHTS for Inhibitors of binding or entry into cells for Lassa Virus; Lassa virus pseudotype entry inhibition, cell reporter; Potency, µM (doses to about 37.9 µM), for the others: at the highest dose activity change, negative = inhibition, hits mostly inhibitors; 1.2% of 300,000 active; AID 540256, 2011; calls by dose curve; tested in HEK293 cells; also: potency is read from the fitted curve at half-maximal effect; % is scaled to controls: 0 for no effect and ±100 for the full control effect; nearly all actives have a fitted effect of over 50% in size
# MARV entry inh: qHTS for inhibitors of binding or entry into cells for Marburg Virus; Marburg virus pseudotyped entry inhibition, cell reporter; Potency, µM (doses to about 37.8 µM), inactives show top-dose activity change, negative = inhibition, most hits filed as inhibitors; 1.8% of 300,000 active; AID 540276, 2011; calls by dose curve; tested in HEK293 cells; also: potency is read from the fitted curve at half-maximal effect; % is scaled to controls: 0 for no effect and ±100 for the full control effect
# An asterisk follows results filed as active; i = inactive; ? = inconclusive; . = no result shown; + = active, no number; [ ] = dose if it differs, or a comment. Many of the other results were omitted from the sample, so hits are more common in it than they were.
SMILES,Shiga toxin inh,CHX counter,Vaccinia mCherry,VACV Venus inh,LASV entry inh,MARV entry inh
CCN(CC)S(=O)(=O)c1ccc2oc(SCC(=O)NC3CC3)nc2c1,-11,2,18µM*,?,-2%,5%
CCOC(=O)c1cc(-c2ccccc2)sc1NC(=O)c1ccc(OC)c(OC)c1,-12,-2,-4%,-2%,-18%,2%
CCn1c(C)nc2cc(C(=O)NNC(=O)Nc3ccc(Cl)c(Cl)c3)ccc21,24,-2,.,.,.,.
COc1cccc(-c2cc(=O)c3cc(NC(=O)c4ccccc4)ccc3[nH]2)c1,-7,9,-13%,?,?,-33%
CCOc1ccc(C(c2c(O)cc(C)n(Cc3ccco3)c2=O)N2CCN(c3ccccc3)CC2)cc1 (stereo not drawn),.,.,-8%,-8%,-1%[46.1 µM],.
COc1ccc(-n2nc(C)cc2N)cc1,10,-1,.,.,.,.
Cc1ccc(Nc2nnc(SCC(=O)NCCN3C(=O)CSC3=O)s2)cc1,31,13*,.,.,?,-3%
COc1ccccc1/C=N/NC(=O)CSc1cc(C)nc2ccccc12,-3,7,-7%,-19%,?,?
COc1ccc(C(=O)NCCC2=CCCCC2)cc1,51,31*,-12%,-17%,?,7.3µM*
COc1ccccc1CNC(=O)Cc1ccc(C)cc1,38,25*,.,.,.,.
CC(C)(C)NC(=O)COC(=O)c1ccc(O)cc1,19,17*,-1%,4%,9%,?
CCCCCC1=CC2=C(C(=O)OC)C(c3ccccc3)NC(=O)N2CC1 (stereo not drawn),.,.,.,.,.,1%[14.2 µM]
CCOc1ccccc1NC1=CC(=O)CC(c2ccccc2)C1 (stereo not drawn),-18,-5,?,-27%,?,?
O=C(c1ccccc1)c1ccc(Cn2cc(-c3ccccc3)nn2)cc1,57*,24*,-5%,-23%,.,.
O=C(Cn1cc(SCc2cccc(Cl)c2)c2ccccc21)N1CCCCCC1,.,.,-2%,-10%,-26%[46.1 µM],.
COc1ccc2[nH]c(C)c(C(=O)CN3C[C@@H](C)O[C@@H](C)C3)c2c1,.,.,.,.,.,-1%
CC1CCCCN1C(=S)NCCc1ccccc1 (stereo not drawn),91*,38*,-9%,4%,21%,?
Cc1cn2c(=O)cc(COc3ccc(NC(=O)c4ccccc4C)cc3)nc2s1,.,.,-6%,-1%,28%[46.1 µM],?
COCCNC(=O)/C(C#N)=C/c1cc(C)n(C2CCCCC2)c1C,69*,28*,-13%,-13%,?,?
COc1cc(OC)c(C(=O)O/N=C(\N)c2ccccn2)cc1OC,78*,14*,i,-19%,.,.
COC(=O)CC=C[C@@H](C)[C@@H](C=NOC[C@@H](O)COCc1ccco1)OC,.,.,.,.,.,-14%[14.2 µM]
OC(CN1c2ccccc2Sc2ccccc21)Cn1nnc2ccccc21 (stereo not drawn),18,16*,.,.,-2%,?
COc1ccc(-c2csc(N3CCC(C(N)=O)(N4CCCCC4)CC3)n2)cc1,-5,-5,?,-26%,23µM*,-38%
CC(C)(C)c1ccc(-c2nnc(N)s2)cc1,80*,59*,.,.,.,.
COc1ccc(S(=O)(=O)N2N=C(c3cccc(NS(C)(=O)=O)c3)CC2c2ccco2)cc1 (stereo not drawn),-5,1,.,.,.,.
SMILES,Shiga toxin inh,CHX counter,Vaccinia mCherry,VACV Venus inh,LASV entry inh,MARV entry inh
COC(=O)CSc1nc2cc(C)ccc2cc1C#N,108*,46*,.,.,-4%,-5%
CCc1ccc(-c2ccc(C(=O)O)c(C)n2)cc1,47*,40*,-9%,-9%,?,?
CCOC(=O)CSc1nc(C)c(C(C)=O)cc1C#N,100*,18*,.,.,?,6%
COc1cc(CN2C(=O)CC[C@@H]3CN(Cc4ccccn4)CC[C@@H]32)cc(OC)c1OC,.,.,-7%,1%,.,.
O=C1/C(=C/c2ccncc2)N=C2CCCCCN12,-6,11,.,.,.,.
CSc1ccccc1C(=O)NCC1Cc2cc(F)cc(-c3cnccn3)c2O1 (stereo not drawn),.,.,-15%,-7%,.,.
CCn1c(/C=C/c2ccc(O)c(O)c2)nc2ccccc2c1=O,2,0,.,.,.,.
COc1cccc(-c2nn(C)c3sc(C(=O)Nc4ccc5c(c4)OCCO5)cc23)c1,75*,61*,-16%,-1%,-7%,0%
O=C(Nc1ccccc1)OCc1cnc(Cl)s1,36,12,i,-18%,-19%[46.1 µM],-17%[46.1 µM]
COC(=O)c1c(NC(=O)Cc2coc3cc(C)ccc23)sc2c1CCC2,.,.,-10%,-10%,22%[46.1 µM],?
CC(C)NC(=O)c1cc(-c2ccc3c(c2)OCO3)on1,104*,26*,-18%,-7%,?,?
CC(=O)c1cccc(NC(=O)c2sc(Cl)nc2C)c1,.,12,.,.,.,.
CCOC(=O)c1csc(NC(=O)C2=COCCO2)n1,63*,41*,.,.,.,.
Cc1nc(Nc2cccc(Cl)c2)c2oc3ccccc3c2n1,31*,20*,-2%,-19%,?,?
O=C(OCC(=O)N1CCOCC1)c1ccc(F)cc1Cl,51*,35*,-9%,1%,4%[46.1 µM],?
Cc1ccc(NC(=O)c2ccc(Cl)nc2)cc1,140*,34*,.,.,.,.
CCN(CC)CCN(C(=O)C1=COCCO1)c1nc2cc(C)cc(C)c2s1,-8,-1,i,-22%,-14%,11µM*
COc1ccccc1-c1cc(C(=O)N2CCCC2)no1,84*,34*,i,-7%,-27%[46.1 µM],?
COc1cccc(C(=O)O/N=C(\N)c2ccc([N+](=O)[O-])cc2)c1,76*,33*,i,-3%,?,24%
CCCCc1ccc(NC(=O)COCC)cc1,44*,50*,-13%,-8%,1%,?
CCCc1nc2ccc(Br)cn2c1Cc1ccccc1OC,.,.,-29%,-23%,.,.
O=C(/C=C/c1cccc([N+](=O)[O-])c1)NCc1ccccc1,-10,6,-9%,-11%,-22%,?
CCS(=O)(=O)N1CCN(c2ccccc2)CC1,-3,1,i,3%,26%,-17%[46.1 µM]
Cc1ccc2nc(C3CCCN(C(=S)Nc4ccccc4C)C3)[nH]c2c1 (stereo not drawn),29,14,-20%,?,-25%,-10%
Cn1cnc([N+](=O)[O-])c1Oc1ccc2ccccc2c1,-3,-2,6.3µM*,7.9µM*,?,?
CCOCc1nnc(NC(=O)c2ccc(OC)cc2)s1,48*,22*,-5%,-3%,0%,0%
O=C(CC1SC(=Nc2ccccc2)N(Cc2ccccn2)C1=O)Nc1ccc(Br)cc1 (stereo not drawn),48*,20*,?,-25%,-28%,?
